{"source": "PubChem BioAssay AID743099", "about": "(Vanderbilt Specialized Chemistry Center, 2013)", "note": "Values without a mark were called inactive. The rule behind the calls is not given here."}
{"molecular_target": "Muscarinic acetylcholine receptor M2 (Homo sapiens) (UniProt P08172)", "sequence (P08172 whole entry, looked up)": "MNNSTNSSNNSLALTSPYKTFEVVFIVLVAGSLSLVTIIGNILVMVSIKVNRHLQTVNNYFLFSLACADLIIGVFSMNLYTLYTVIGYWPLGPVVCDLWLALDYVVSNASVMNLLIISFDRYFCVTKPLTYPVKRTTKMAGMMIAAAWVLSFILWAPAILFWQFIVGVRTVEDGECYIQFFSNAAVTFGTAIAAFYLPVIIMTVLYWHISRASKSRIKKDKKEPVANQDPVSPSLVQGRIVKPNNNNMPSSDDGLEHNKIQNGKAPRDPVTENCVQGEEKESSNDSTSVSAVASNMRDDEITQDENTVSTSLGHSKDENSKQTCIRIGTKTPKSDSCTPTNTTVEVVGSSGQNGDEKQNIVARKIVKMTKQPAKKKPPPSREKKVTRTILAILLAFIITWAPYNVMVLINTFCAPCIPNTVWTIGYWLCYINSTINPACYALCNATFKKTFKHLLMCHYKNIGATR", "experiment": "human M2 receptor modulation in M5 NAM selectivity check, counter-screen for M5 NAM project, cell-based, CHO-K1 hM2/Gqi5, Fluo-4 calcium flux, ACh EC20 (AID 743099)", "details": "series mostly up to 30 µM; % max ACh response: at the top concentration"}
{"smiles": "O=C(c1ccc(F)c(F)c1)N1CCN2C(=O)c3ccccc3C12c1ccccc1", "note": "(stereo not given)", "% max ACh response": 80.5}
{"smiles": "O=C(c1ccc(F)c(F)c1)N1CCN2C(=O)c3ccccc3[C@@]12c1ccc(Cl)cc1", "% max ACh response": 83.3}
{"smiles": "O=C(c1ccc(F)cc1)N1CCN2C(=O)c3ccccc3C12c1ccccc1", "note": "(stereo not given)", "% max ACh response": 77.1}
{"smiles": "O=C(c1ccc(F)c(F)c1)N1CCN2C(=O)c3ccccc3C12c1ccc(Cl)cc1", "note": "(stereo not given)", "% max ACh response": 83.7}
{"smiles": "O=C(c1cc(F)cc(F)c1)N1CCN2C(=O)c3ccccc3C12c1ccc(Cl)cc1", "note": "(stereo not given)", "% max ACh response": 79.1}
